NFkB SMM: NF-kappa-B p105 (human) binding | P19838 | Small molecule microarray, anti-His fluorescence binding | calls only | 17,000 tested, 1.3% active;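 active = spot fluorescence over background significantly raised, with a chance value under 7% in all four replicate spots of the compound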;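 note: probe protein is his-tagged human p50 processed subunit at 1 µg/ml; raw spot fluorescence signals with no normalization applied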
mut p53 SMM: binds human mutant p53 on microarray. small molecule microarray binding, anti-GST fluorescence. calls only. 17,000 tested, 0.4% active;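 active = compounds whose four printed spots each glow above background more than chance allows, each with a p-value under 7%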
STAT3 binder: binders of human STAT3; Small molecule microarray, His-STAT3 binding, anti-His fluorescence; 17,000 tested, 0.2% active; P40763; calls only; AID 624138;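 active = compounds whose four printed spots each show fluorescence over background unusually high for their array block, chance value under 7%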
mut p53 react: mutant p53 pathway reactivation | 28,000 tested, 1.5% active | SW480 PUMA-promoter luciferase | AID 624151 | activation, % at 9.98 µM; in the data active = activation above about 52%
c-Myc SMM: binds human c-Myc on microarray. P01106. small molecule microarray, His-c-Myc binding, anti-His fluorescence. calls only. 17,000 tested, 1.5% active. AID 624141;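 active = spot fluorescence over background with P-value below 7% in all four replicate spots, showing protein binding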;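 note: score is binary with 100 for all four spots passing and 0 otherwise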
Target sequence (P01106 whole entry, looked up): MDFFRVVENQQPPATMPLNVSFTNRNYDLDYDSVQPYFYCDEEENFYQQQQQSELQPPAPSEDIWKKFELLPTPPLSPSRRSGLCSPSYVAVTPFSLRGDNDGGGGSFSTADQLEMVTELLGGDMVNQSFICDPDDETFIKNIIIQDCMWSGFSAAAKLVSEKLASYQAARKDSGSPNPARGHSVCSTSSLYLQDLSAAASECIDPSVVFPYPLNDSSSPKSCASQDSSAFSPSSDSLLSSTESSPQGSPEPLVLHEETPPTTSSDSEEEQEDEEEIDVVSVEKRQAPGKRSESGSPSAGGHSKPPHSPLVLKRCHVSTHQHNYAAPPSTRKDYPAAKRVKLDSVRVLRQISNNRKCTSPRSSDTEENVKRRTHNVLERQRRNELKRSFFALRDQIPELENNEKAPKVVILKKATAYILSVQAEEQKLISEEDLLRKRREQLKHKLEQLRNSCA
* = called active by the depositor; i = inactive; / = not tested or not shown; + = active, no number. In the library only some 2.6% were active in any assay of this set; here they are far more common.

SMILES	NFkB SMM	mut p53 SMM	STAT3 binder	mut p53 react	c-Myc SMM
C[C@H](CO)N1C[C@H](C)[C@@H](CN(C)S(=O)(=O)c2ccccc2)OCCCC[C@H](C)Oc2ccc(N(C)C)cc2C1=O	i	+	i	4.9	i
C[C@H](CO)N1C[C@H](C)[C@H](CN(C)C(=O)CCC(F)(F)F)OCCCC[C@H](C)Oc2ccc(NC(=O)c3ccncc3)cc2C1=O	+	i	i	9.0	+
C[C@@H]1CN([C@@H](C)CO)C(=O)c2cc(NC(=O)Nc3ccc4c(c3)OCO4)ccc2O[C@H]1CN(C)CC1CCCCC1	+	i	i	0.2	i
CC(C)(C)c1ccc(S(=O)(=O)NCCC(=O)O)cc1	/	/	/	-5.4	/
CCn1c(NCc2ccccc2O)nc2ccccc21	i	i	i	61.6*	i
N#CCCSCc1ccc2oc(C(=O)O)cc2c1	i	i	i	-7.7	+
COC(=O)c1ccc(C2C(C(=O)c3cc4ccccc4o3)C(=O)C(=O)N2Cc2ccncc2)cc1 (stereo not drawn)	/	/	/	5.4	/
COc1ccc(NC(=O)CSc2ccccn2)c([N+](=O)[O-])c1	/	/	/	62.0*	/
C[C@@H]1CCCCO[C@@H](CN(C)C(=O)Nc2cccc3ccccc23)[C@H](C)CN([C@H](C)CO)C(=O)c2cc(NC(=O)c3ccncc3)ccc2O1	+	i	i	-34.1	+
CC(C)(C)C(=O)CSc1nnc(-c2ccco2)o1	i	i	i	69.7*	i
Cc1cc(C(F)(F)F)nn1CCCNC(=O)c1cc(-c2ccccc2)nc2ccccc12	/	/	/	-3.6	/
Cc1cccc(NC(=O)CN(c2ccc(Br)c(C)c2)S(C)(=O)=O)c1	/	/	/	-15.1	/
CCn1c(SCC(=O)Nc2ccc(Cl)cc2)nnc1-c1ccco1	/	/	/	20.2	/
Cc1ccc([N+](=O)[O-])cc1NS(=O)(=O)c1cccc(C(=O)Nc2ccccc2)c1	/	/	/	14.8	/
C[C@@H]1CN([C@H](C)CO)C(=O)c2cc(NC(=O)c3ccncc3)ccc2O[C@@H](C)CCCCO[C@@H]1CN(C)C(=O)Nc1cccc2ccccc12	i	i	+	-19.5	i
CS(=O)(=O)N(CC(=O)Nc1ccc(Br)cc1F)c1ccccc1Cl	i	i	i	-5.1	i
C[C@H](CO)N1C[C@H](C)[C@H](CN(C)Cc2ccncc2)OCCCC[C@H](C)Oc2ccc(NC(=O)Nc3ccccc3)cc2C1=O	i	+	+	-6.2	i
Cc1ccc(NC(=O)COc2ccccc2)c(NC(=O)c2cccs2)c1	/	/	/	10.0	/
OCc1c[nH]c2ccccc12	/	/	/	-9.3	/
O=C(CN1CCN(S(=O)(=O)c2ccc3ccccc3c2)CC1)Nc1ccc(Br)cc1	i	i	i	-16.0	i
O=C(COc1ccccc1)Nc1ccc2oc(-c3ccccc3)nc2c1	i	i	i	68.5*	i
CSc1ccccc1NC(=O)C(C)n1nc(C)c([N+](=O)[O-])c1C (stereo not drawn)	/	/	/	-1.8	/
NC(=O)c1c(NC(=O)COc2ccc3ccccc3c2)sc2c1CCCCCC2	/	/	/	-7.1	/
COc1ccc(-c2cc(=O)c3c(O)c(OC)c(O)c(OC)c3o2)cc1	i	i	i	58.5*	i
C[C@@H]1CN([C@@H](C)CO)C(=O)c2cc(NS(=O)(=O)c3cn(C)cn3)ccc2O[C@@H]1CN(C)S(=O)(=O)c1cn(C)cn1	i	i	i	-6.4	i
SMILES	NFkB SMM	mut p53 SMM	STAT3 binder	mut p53 react	c-Myc SMM
COc1ccc(C(=O)n2nc(-c3ccc(Cl)cc3)nc2NCc2ccco2)cc1	/	/	/	117.9*	/
O=C(Nc1ccccc1C(=O)NCc1ccco1)c1ccc(-c2ccccc2)cc1	/	/	/	57.7*	/
COc1ccc(OCC(=O)Nc2sc3c(c2C#N)CCC3)cc1	i	i	i	94.4*	i
O=C(CS(=O)c1ccccc1[N+](=O)[O-])Nc1cccc(C(F)(F)F)c1 (stereo not drawn)	i	i	i	70.5*	i
Cc1onc(-c2ccccc2Cl)c1C(=O)NCCc1ccc(S(N)(=O)=O)cc1	i	i	i	-8.9	i
COc1cc2c(cc1C(F)(F)F)N(C(=O)Nc1cc(F)cc(-c3cccnc3)c1)CC2	i	i	i	-69.6	i
O=C(CS(=O)(=O)c1ccc2ccccc2c1)c1cc2ccccc2oc1=O	i	i	i	-7.5	+
CC1Oc2c3c(c4c(-c5ccccc5)cc(=O)oc4c2C(=O)C1C)OC(C)(C)C=C3 (stereo not drawn)	+	i	i	-23.3	i
Cc1ccc([N+](=O)[O-])cc1N(CC(=O)O)S(C)(=O)=O	/	/	/	-13.0	/
CN1CCN(C(=O)c2nc3ccc(Cl)cc3[nH]2)CC1	i	i	i	56.7*	i
Cc1noc(C)c1S(=O)(=O)N(C)C[C@@H]1OCCCC[C@@H](C)Oc2ccc(N(C)C)cc2C(=O)N([C@H](C)CO)C[C@H]1C	+	i	i	-3.8	+
COc1ccc(CNc2nc3ccccc3n2C)c(O)c1	i	i	i	142.3*	i
O=C(O)CCC(=O)Nc1cccc(C(F)(F)F)c1	/	/	/	-6.3	/

Bioassay records deposited in PubChem BioAssay by Broad Institute.
